# In PubChem BioAssay (EPA / NIEHS):
# Calls of active or inactive are those of the source. How the source made its calls: active means hit-call score of the fitted dose curve at least 0.9, where 1 is the maximum; inactive means score below 0.9.
# Read-out: CD38, CD38 (gene 952)
# Test: BSK_SAg_CD38: BioMAP Diversity Plus: SAg Assay for CD38 Biomarker Activity (AID 2283087)
# Conditions: primary human HUVEC with PBMC; actives raise or lower the signal
# Experimental: BSK_SAg is a cell-based, multiplexed-readout assay that uses umbilical vein endothelium and peripheral blood mononuclear cells, a human vascular primary cell co-culture, with measurements taken at 24 hours after chemical dosing in a 96-well plate.BSK_SAg_CD38 is one of 10 assay component(s) measured or calculated from the BSK_SAg assay. It is designed to make measurements of enzyme-linked immunosorbent assay, a form of binding reporter, as detected with fluorescence intensity signals by Enzyme-linked immunosorbent assay technology.Data from the assay component BSK_SAg_CD38 was analyzed into 1 assay endpoint. This assay endpoint, BSK_SAg_CD38, was analyzed with bidirectional fitting relative to DMSO as the negative control and baseline of activity. Using a type of binding reporter, gain or loss-of-signal activity can be used to understand changes in the signaling as they relate to the gene CD38. Furthermore, this assay endpoint can be referred to as a primary readout, because this assay has produced multiple assay endpoints where this one serves a signaling function. To generalize the intended target to other relatable targets, this assay endpoint is annotated to the cytokine intended target family, where the subfamily is other cytokine.
# The levels of cell surface (or secreted, indicated by the prefix "s") biomarker endpoints were measured by ELISA. Overt cytotoxicity to cells in confluent adherent cultures (all systems other than the BT system) was assessed by measuring total protein levels using sulforhodamine B (SRB) staining in parallel cultures at the time of biomarker measurements, indicated as SRB endpoints. For proliferation assays for adherent cell types, individual cell types are cultured at sub-confluence and relative cell numbers quantified by SRB staining at time points optimized for each system (48 h: 3C and CASM3C systems; 72 h: BT and HDF3CGF systems; 96 h: SAg system). SRB was performed by staining cells with 0.1% SRB after fixation with 10% TCA and reading wells at 560 nm.Viability and proliferation of PBMC (T cells) was quantified by Alamar Blue reduction for the SAg and BT systems. For PBMC viability (referred to as PBMC Cytotoxicity within the assay endpoint names), cells were plated (75,000/well in a 96-well plate) and then chemical samples added for 1 h before addition of activators, SEB and TSST-1 (20 ng/mL final concentration each). Cells were incubated for 90 h. Then, Alamar Blue (20 uL/well) (Invitrogen, Cat DAL1100) was added for 6 h, and the plates were read with a fluorescence microplate reader at 546/580 nm (excitation/emission). For PBMC proliferation, cells were plated and activated as above but incubated for only 16 h prior to addition of Alamar Blue. Plates were read after 6 h.
SMILES,outcome,AC50
CC(C)(C)c1ccccc1,inactive,
CC1=C(C)S(=O)(=O)CCS1(=O)=O,inactive,
CCC(C)N(C)C(=O)c1cc2ccccc2c(-c2ccccc2Cl)n1 (stereo not given),inactive,
CCN(CC)CCOc1ccc(C(=C(Cl)c2ccccc2)c2ccccc2)cc1,,8.84 µM (active)
Cn1cnc2c1c(=O)[nH]c(=O)n2C,inactive,
NC(=Nc1ccccc1)Nc1ccccc1,inactive,
CCCCC(CC)COP(=O)(OCC(CC)CCCC)OCC(CC)CCCC (stereo not given),inactive,
N[C@@H](Cc1c[nH]c2ccccc12)C(=O)O,inactive,
O=C1OC(c2ccc(O)cc2)(c2ccc(O)cc2)c2ccccc21,,28.7 µM (active)
CSc1ccc(Oc2ccc(S(N)(=O)=O)cc2CN(C)C)cc1C,inactive,
CCCCCCC(CCCCCCCCCCC(=O)OCC(COC(C)=O)OC(C)=O)OC(C)=O (stereo not given),inactive,
CCOCCOCCO,inactive,
CCCCc1nc2cccnc2n1Cc1ccc(-c2ccccc2-c2nnn[nH]2)cc1,inactive,
COC(=O)CCCC(=O)OC,inactive,
O=NO,inactive,
O=C1CCCCC1,inactive,
O=C(Oc1ccccc1)c1cccc(C(=O)Oc2ccccc2)c1,inactive,
CC(COCC(C)OC(=O)c1ccccc1)OC(=O)c1ccccc1 (stereo not given),inactive,
COc1ccc(OC(F)(F)F)cc1CN[C@H]1CCCN[C@H]1c1ccccc1,inactive,
O=C(O)c1[nH]n(-c2ccc(S(=O)(=O)O)cc2)c(=O)c1N=Nc1ccc(S(=O)(=O)O)cc1,inactive,

SMILES,outcome,AC50
Nc1nc(Cl)nc2c1ncn2[C@H]1C[C@H](O)[C@@H](CO)O1,inactive,
O=Cc1ccccc1C=O,inactive,
CCCC[C@H]1CN(CC2CCOCC2)C(=O)OC12CCN(C1(C)CCN(C(=O)c3c(C)ncnc3C)CC1)CC2,inactive,
CC(=O)OCC(COC(C)=O)OC(C)=O,inactive,
O=C1O[C@H]([C@H](O)CO)C(O)=C1O,inactive,
CS(=O)(=O)c1ccc([C@@H](C[C@H]2CCC(=O)C2)C(=O)Nc2cnccn2)cc1Cl,inactive,
CC(C)c1cccc(C(C)C)c1,inactive,
CC(=O)S[C@H](C(=O)N[C@H]1Cc2ccccc2[C@H]2CCC[C@@H](C(=O)O)N2C1=O)C(C)C,inactive,
Cc1ccc(C(C)(C)C)c(O)c1,inactive,
CCc1nc(N)nc(N)c1-c1ccc(Cl)cc1,inactive,
CC(=O)O,inactive,
CCCCCCCC(=O)OC,inactive,
O=C(O)c1cccnc1,inactive,
CC(=O)O[C@]1(C(C)=O)CC[C@H]2[C@@H]3C=C(Cl)C4=CC(=O)[C@@H]5C[C@@H]5[C@]4(C)[C@H]3CC[C@@]21C,inactive,
Cc1c(C)c2c(c(C)c1O)CCC(C)(COc1ccc(CC3SC(=O)NC3=O)cc1)O2 (stereo not given),,24.9 µM (active)
O=C(NS(=O)(=O)/C=C/c1cccs1)c1ccc(F)cc1Br,inactive,
CC(=O)CC(c1ccccc1)c1c(O)c2ccccc2oc1=O (stereo not given),inactive,
C/C=C/C=C/C(=O)O,inactive,
O=C1NC(=O)C(c2ccccc2)(c2ccccc2)N1,inactive,
S=c1[nH]c2ccccc2s1,inactive,
